In the library only some 3.5% were active in any assay of this set; here they are far more common.
GPR151 activ – human GPR151 activation | Q8TDV0 | PathHunter beta-arrestin GPR151 cells, luminescence | activation, % at 11.2 µM | 650,000 compounds, 1% hits | AID 1508602; in the data active = activation above about 4.9%
FBW7 activator – activators of human E3 ligase FBW7; 650,000 compounds, 0.13% hits; AlphaScreen FBW7–phospho-cyclin E peptide binding, activator screen; normalized activity (activation), % at 26.1 µM; in the data active = normalized activity above about 1.9%;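 also: purified mutant Fbw7 with reduced substrate affinity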
Target sequence (Q969H0 whole entry, looked up): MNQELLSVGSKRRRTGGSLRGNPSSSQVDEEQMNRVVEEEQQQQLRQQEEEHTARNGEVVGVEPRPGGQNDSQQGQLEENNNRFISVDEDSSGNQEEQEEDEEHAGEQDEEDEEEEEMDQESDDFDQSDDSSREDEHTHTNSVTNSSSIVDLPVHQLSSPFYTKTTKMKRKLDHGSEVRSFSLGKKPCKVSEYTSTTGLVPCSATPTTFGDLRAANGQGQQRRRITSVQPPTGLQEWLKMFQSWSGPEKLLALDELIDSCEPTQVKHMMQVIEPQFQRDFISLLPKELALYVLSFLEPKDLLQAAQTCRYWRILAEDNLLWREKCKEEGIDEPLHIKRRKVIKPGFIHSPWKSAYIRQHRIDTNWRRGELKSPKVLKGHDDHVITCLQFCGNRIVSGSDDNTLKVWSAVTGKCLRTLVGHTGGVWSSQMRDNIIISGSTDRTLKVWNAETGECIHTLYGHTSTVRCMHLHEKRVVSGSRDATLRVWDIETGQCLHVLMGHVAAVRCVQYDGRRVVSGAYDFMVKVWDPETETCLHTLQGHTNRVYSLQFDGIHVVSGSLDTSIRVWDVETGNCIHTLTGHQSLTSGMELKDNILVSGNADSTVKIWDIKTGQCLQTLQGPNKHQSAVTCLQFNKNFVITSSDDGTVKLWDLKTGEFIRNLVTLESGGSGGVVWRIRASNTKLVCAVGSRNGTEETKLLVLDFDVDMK
TEAD-YAP block – TEAD-YAP interaction inhibition; HEK-TIYL cells, TEAD-Gal4/YAP UAS-luciferase luminescence; inhibition, % at 9.12 µM; 640,000 compounds, 1.4% hits; AID 1259422; in the data active = inhibition above about 32%
MITF inh – human MITF inhibition, primary screen; O75030; AlphaScreen MITF homodimerization, bead proximity signal; inhibition, % at 2.6 µM; 650,000 compounds, 0.91% hits; AID 1259374; in the data active = inhibition above about 50%
MITF confirm – confirmation of human MITF inhibitors; shares compounds with MITF inh; AlphaScreen MITF homodimerization, biotin/His-MITF beads; inhibition, % at 2.6 µM; 4,700 compounds, 16% hits; AID 1259372;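 active = inhibition above a cutoff derived from the DMSO control wells, cut at about 28% in these data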;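 also: inhibitors lower the bead chemiluminescence by keeping MITF from dimerizing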
AlphaScreen DR – counter-screen: compounds optically interfering with AlphaScreen | IC50, µM | shares compounds with MITF inh | 480 compounds, 6% hits | AlphaScreen optical interference counterscreen, cell-free | AID 1259373; call rule not given here
AlphaScreen intf2 – counter-screen: compounds optically interfering with AlphaScreen. AID 1259376. shares compounds with MITF inh. 4,700 compounds, 7.6% hits. inhibition, % at 2.6 µM. LysRS AlphaScreen counterscreen, signal interference, triplicate;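 active = inhibition above a cutoff derived from the DMSO control wells, cut at about 30% in these data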
A number is an active result; 0 = inactive; - = no result given.

SMILES | GPR151 activ | FBW7 activator | TEAD-YAP block | MITF inh | MITF confirm | AlphaScreen intf2 | others
CCC(C)c1ccccc1OCCN1CCOCC1 (stereo unspecified) | 0 | 0 | 0 | 84 | 0 | 0
COc1cccc(CN2CCN(C(=O)c3cccnc3)CC2)c1 | 0 | 0 | 0 | 70 | 0 | 0
Cc1ccc(N2C(=O)C3C(C2=O)C2(CO)C=CC3(C)O2)cc1[N+](=O)[O-] (stereo unspecified) | 0 | 0 | 0 | 53 | 43 | 0 | AlphaScreen DR=0
CCc1ccc(NC(=O)c2ccc(NCc3ccccc3OC)c([N+](=O)[O-])c2)cc1 | 0 | 0 | 0 | 0 | - | -
COC(=O)c1c(C)oc2ccc(N(C(=O)Oc3ccccc3)S(=O)(=O)c3ccc(Cl)cc3)cc12 | 0 | 0 | 0 | 0 | - | -
CCOC(=O)C1CCN(C(=O)/C=C/c2ccc(F)cc2)CC1 | 0 | 0 | 0 | 71 | 0 | 0
CC(=O)Nc1ccc(CN(CCN(C)C)Cc2ccccc2)cc1 | 0 | 0 | 0 | 59 | 0 | 0
COc1cc(C(=O)N2CCN(C3CCC(c4ccccc4)CC3)CC2)cc(OC)c1OC (stereo unspecified) | 0 | 0 | 0 | 50.7 | 0 | 0
O=S(=O)(Nc1cccc2cccnc12)c1ccc2ccccc2c1 | 0 | 0 | 0 | 0 | - | -
Cc1cccc(CC(=O)Nc2cnn(-c3cccc(C(=O)N4CCCO4)c3)c2)c1 | 0 | 0 | 0 | 0 | - | -
CC(C(=O)N(C)Cc1ccccc1)N1CCN(C/C=C/c2ccccc2)CC1 (stereo unspecified) | 0 | 0 | 0 | 59 | 0 | 0
Cc1ccc(-c2noc(-c3ccco3)n2)cc1 | 0 | 0 | 0 | 0 | - | -
COc1ccc(OCCNCc2ccco2)cc1 | 0 | 0 | 0 | 52 | 0 | 0
O=C(CCc1nnc(CCc2c[nH]c3ccccc23)o1)NCc1cccc(-n2cccn2)c1 | 0 | 0 | 0 | 0 | - | -
c1ccc(OCCN2CCOCC2)cc1 | 0 | 0 | 0 | 54 | 0 | 0
CCN1CCN(Cc2coc3ccccc3c2=O)CC1 | 0 | 0 | 0 | 82 | 42 | 0 | AlphaScreen DR=0
CCC(C)NCCCOc1ccc(Br)cc1C (stereo unspecified) | 0 | 0 | 0 | 57 | 0 | 0
CCOC(=O)C1=CN(Cc2cccs2)C=C(C(=O)OCC)C1c1cccs1 | 0 | 0 | 0 | 0 | - | -
CCC1(C)Cc2c(sc3nc(SCC(=O)O)[nH]c(=O)c23)CO1 (stereo unspecified) | 0 | 0 | 0 | 0 | - | -
C/C(=N\Nc1ccc(S(=O)(=O)O)cc1)c1cccc(Br)c1 | 0 | 0 | 0 | 56.3 | 38.5 | 0 | AlphaScreen DR=0
O=C(c1cc(Cl)cc(Cl)c1)N1CCCCC1 | 0 | 0 | 0 | 62.2 | 0 | 0
CCOc1ccc(NCC(=O)N/N=C/c2ccc(F)cc2)cc1 | 0 | 0 | 0 | 0 | - | -
COc1cc(C(=O)N2CCN(Cc3cccc4ccccc34)CC2)cc(OC)c1OC | 0 | 0 | 0 | 57.1 | 0 | 0
CCC(C)c1ccccc1OCCOCCN(C)C (stereo unspecified) | 0 | 0 | 0 | 86 | 0 | 0
COc1ccc(C)cc1NC(=O)CNCC1CCCO1 (stereo unspecified) | 0 | 0 | 0 | 53 | 0 | 0
SMILES | GPR151 activ | FBW7 activator | TEAD-YAP block | MITF inh | MITF confirm | AlphaScreen intf2 | others
COc1ccc(C(=O)Nc2cc(C(=O)N(C)Cc3ccccc3)ccc2N2CC3CC(C2)c2cccc(=O)n2C3)cc1 (stereo unspecified) | 0 | 0 | 0 | 87 | 0 | 0
Cc1cc(C(F)(F)F)n2ncc(C(=O)N3CCCCCC3)c2n1 | 0 | 0 | 0 | 0 | - | -
COc1ccccc1CNc1ccc(C(=O)Nc2ccc(C)c(F)c2)cc1[N+](=O)[O-] | 0 | 0 | 0 | 0 | - | -
CCN1C(=O)NC(c2ccc([N+](=O)[O-])cc2)C(C(=O)OCCc2ccccc2)=C1C (stereo unspecified) | 0 | 0 | 0 | 76 | 0 | 0
O=C(Cc1ccccc1)N/N=C/c1ccccn1 | 0 | 0 | 0 | 0 | - | -
CCCCCCN1C(=O)C(O)=C(C(C)=O)C1c1ccc(OC)cc1 (stereo unspecified) | 0 | 0 | 0 | 0 | - | -
c1ccc(Nc2nc(NCCN3CCOCC3)c3ncn(C4CCCCC4)c3n2)cc1 | 0 | 0 | 0 | 0 | - | -
COc1cccc(CN2CCN(S(=O)(=O)Cc3ccccc3)CC2)c1 | 0 | 0 | 0 | 68 | 0 | 0
CC(C)C(=O)N1CCN(CC(O)COc2ccccc2C(C)C)CC1 (stereo unspecified) | 0 | 0 | 0 | 52 | 0 | 0
COc1ccc(/C=N/Nc2nnc3c(n2)[nH]c2ccc(Br)cc23)c(O)c1 | 0 | 0 | 0 | 0 | - | -
O=C(CN1C(=O)/C(=C\c2ccccc2Br)Oc2ccccc21)NC1CC1 | 0 | 0 | 0 | 0 | - | -
O=C(COc1ccc(F)cc1)N1CCc2ccccc21 | 0 | 0 | 0 | 0 | - | -
CC(C)NCC(O)COc1ccc2c(c1)CCC2 (stereo unspecified) | 0 | 0 | 0 | 0 | - | -
S=c1[nH]nc(-c2ccncc2)n1/N=C/C=C/c1ccco1 | 0 | 0 | 0 | 70.0 | 79.9 | 0 | AlphaScreen DR=0
Cc1c(CN2CCN(C3CCN(C(C)C)CC3)C(CCO)C2)cnn1C (stereo unspecified) | 0 | 0 | 0 | 84 | 0 | 0
COC(=O)CN(CCN(CC(=O)O)CC(=O)OC)CC(=O)O | 0 | 0 | 0 | 55 | 41 | 0
OC1CCC(Nc2nccc(NCc3ccccc3)n2)CC1 (stereo unspecified) | 0 | 0 | 0 | 0 | - | -
Clc1ccc(CN2CCN(Cc3c[nH]c4ccccc34)CC2)cc1 | 0 | 0 | 0 | 74.7 | 84.0 | 0 | AlphaScreen DR=0
c1ccc(CN2CCC(N3CCN(C4CCCCC4)CC3)CC2)cc1 | 0 | 0 | 0 | 0 | - | -
CC1CCN(C(CNCC(O)COc2ccccc2)c2cccs2)CC1 (stereo unspecified) | 0 | 0 | 0 | 69.7 | 0 | 0
CCCCOc1ccc(NC(=O)CC)cc1 | 0 | 0 | 0 | 0 | - | -
COc1cc(CN2CCC(C(=O)NC3CCCC3)CC2)ccc1O | 0 | 0 | 0 | 59.6 | 0 | 0
Cc1cc(OC(=O)c2cccc([N+](=O)[O-])c2)ccc1N1C(=O)CCC1=O | 0 | 0 | 0 | 69.7 | 0 | 0
O=C(COc1ccccc1)Nc1nccs1 | 0 | 0 | 0 | 0 | - | -
O=S(=O)(N=S(=O)(/C=C/c1ccccc1)c1ccccc1)c1ccccc1 (stereo unspecified) | 0 | 0 | 34.9 | 84.3 | 28.4 | 0 | AlphaScreen DR=0
SMILES | GPR151 activ | FBW7 activator | TEAD-YAP block | MITF inh | MITF confirm | AlphaScreen intf2 | others
COc1cc(OC)c(OC)cc1CN1CCN(Cc2cccnc2)CC1 | 0 | 0 | 0 | 82 | 0 | 0
Cc1nn(-c2ccccc2)c(-n2cccc2)c1C(=O)N1CCOCC1 | 0 | 0 | 0 | 0 | - | -
CC(=O)Oc1cc(C(=O)OCC(=O)Nc2ccc(C)cc2)cc(OC(C)=O)c1OC(C)=O | 0 | 0 | 0 | 80 | 56 | 0 | AlphaScreen DR=0
O=C(COc1ccccc1Br)NC1CCCCC1 | 0 | 0 | 0 | 0 | - | -
CC(C)NC(=O)C(=O)N/N=C/c1ccc(OCc2ccccc2Cl)cc1 | 0 | 0 | 0 | 54.9 | 0 | 0
Cc1ccccc1NC(=O)c1sc(-c2ccccc2)nc1C | 0 | 0 | 0 | 0 | - | -
c1ccc(-c2nnn3c2nc(NCC2CCCO2)c2ccccc23)cc1 (stereo unspecified) | 0 | 0 | 0 | 0 | - | -
COc1ccc(CN2CCN(Cc3ccncc3)CC2)cc1 | 0 | 0 | 0 | 57 | 0 | 0
O=S(=O)(c1ccc2ccccc2c1)N1CCN(C2CCN(Cc3ccccc3)CC2)CC1 | 0 | 0 | 0 | 52 | 0 | 0

Screens as filed in PubChem.
